RORgamma inh: inhibitors of mouse ROR gamma transcriptional activity; P51450; Drosophila S2 Gal4-RORgamma UAS-luciferase reporter, 20 h; Potency, µM (top dose mostly 53.6 µM), for inactives: at the top dose activity change, negative = inhibition, actives largely listed as inhibitors; 310,000 compounds, 5.4% hits; also: potency is read from the fitted curve at half-maximal effect; nearly all actives have a fitted effect of over 60% in size
Target sequence (P51450 whole entry, looked up, the tested form may be a part): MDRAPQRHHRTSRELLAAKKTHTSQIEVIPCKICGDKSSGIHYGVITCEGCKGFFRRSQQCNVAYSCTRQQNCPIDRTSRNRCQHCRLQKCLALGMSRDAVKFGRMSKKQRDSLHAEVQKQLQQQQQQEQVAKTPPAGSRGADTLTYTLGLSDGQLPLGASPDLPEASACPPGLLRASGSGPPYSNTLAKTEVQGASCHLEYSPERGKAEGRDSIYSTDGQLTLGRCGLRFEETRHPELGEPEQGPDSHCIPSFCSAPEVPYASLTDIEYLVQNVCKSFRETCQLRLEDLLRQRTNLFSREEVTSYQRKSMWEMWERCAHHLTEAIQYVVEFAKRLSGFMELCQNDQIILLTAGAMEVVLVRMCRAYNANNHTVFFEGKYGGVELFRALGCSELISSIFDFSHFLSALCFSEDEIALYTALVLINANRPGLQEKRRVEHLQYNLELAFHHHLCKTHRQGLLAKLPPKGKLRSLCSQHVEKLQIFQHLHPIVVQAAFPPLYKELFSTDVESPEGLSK
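Schneider cells (Drosophila), stable Gal4 DBD–ROR gamma + UAS-luc; 1 hr cmpd preincubation; Cu2+ induction 700 uM final; 20 hr ambient; luminescence.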
IL1B secr inh: inflammasome signaling inhibition, IL-1 beta readout | THP-1 LPS/ATP IL-1B secretion, AlphaLISA, 16 h; hits give low values | activity change, % at 57.5 µM | 360,000 compounds, 4.7% hits | AID 743279; in the data active = activity change below about -50%; inconclusive = mostly about -30% to -49%
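THP-1 cells pretreated 1 hr with compounds (up to 57.5 uM final), then stimulated with LPS (250 ng/mL final) plus ATP (1.25 mM final); secreted IL-1B measured by AlphaLISA after 16 hr, decreased signal indicating inhibition.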
VP16 counter: counter-screen for ROR gamma inhibitors: Gal4-VP16 reporter; Drosophila S2 Gal4-VP16 UAS-luciferase, luminescence, 20 h; Potency, µM (highest dose often 53.6 µM), without a hit: top-dose activity, negative = inhibition, most hits filed as inhibitors; 310,000 compounds, 3.5% hits;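 also: Gal4-VP16 expression switched on by copper sulfate through the metallothionein promoter; potency is read from the fitted curve at half-maximal effect; nearly all actives have a fitted effect of over 50% in size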
DT40 TDP1 no CPT: qHTS for Inhibitors of human tyrosyl-DNA phosphodiesterase 1 (TDP1): qHTS in cells in absence of CPT. DT40 Tdp1-/- hTDP1 cells, no CPT, ATP luminescence, 48 h. Potency, µM (series often up to 46.2 µM), without a hit: at the top dose activity change, negative = growth inhibition, most hits filed as inhibitors. 420,000 compounds, 15% hits; also: potency is read from the fitted curve at half-maximal effect; nearly all actives have a fitted effect of over 55% in size
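No-CPT arm: Tdp1-/-;hTDP1 DT40 cells (400/well) plus compounds, incubated ≥48 hr at 37 °C. Readout CellTiter-Glo luminescence.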
TDP1 cell CPT: DT40-hTDP1 cell growth loss with CPT; chicken DT40 Tdp1-/-;hTDP1 cells + 20 nM CPT, ATP luminescence, 48 h; Potency, µM (highest dose often 46.2 µM), for inactives: at the top dose activity change, negative = growth inhibition, usual class: inhibitors; 420,000 compounds, 12% hits; also: potency is read from the fitted curve at half-maximal effect; nearly all actives have a fitted effect of over 55% in size
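Cell growth measured by CellTiter-Glo luminescence after a minimum 48 h, 37 C compound exposure with 20 nM CPT in Tdp1-knockout DT40 cells stably expressing hTDP1, seeded 400/well; qHTS titration format.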
ELG1 repair inh: inhibitors of ELG1-dependent DNA repair in HEK293T cells; HEK293T ELG1-luciferase reporter, luminescence, 16 h; DNA damage induced by 5-fluorouridine; Potency, µM (highest dose often 46.1 µM), without a hit: top-dose activity change, negative = inhibition, actives largely listed as inhibitors; 330,000 compounds, 2.3% hits; AID 504467; also: potency is read from the fitted curve at half-maximal effect; nearly all actives have a fitted effect of over 55% in size
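In this reporter screen, reduction of luminescence relative to DMSO vehicle indicated activity. Compounds and 5-fluorouridine were added together to 2,000 cells per well, incubated for 16 hr at 37 °C, then developed with ONE-Glo.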
An asterisk follows results filed as active; ? = inconclusive; / = not tested or not shown; [ ] = another dose, or the depositor's remark. An excerpt weighted towards active compounds, which were near 21% of everything screened. Unless noted, calls follow the shape of the dose curve; as a rule, active = well fitted curve in the direction sought with a large enough effect; inconclusive = small, poorly fitted or top-dose-only effect, or another doubt; inactive = no such curve, though single readings can be large; an effect the other way counts as inactive or inconclusive. % is scaled to controls: 0 for no effect and ±100 for the full control effect.

SMILES | RORgamma inh | IL1B secr inh | VP16 counter | DT40 TDP1 no CPT | TDP1 cell CPT | ELG1 repair inh
O=C1OC2(c3cc(Br)c(O)cc3Oc3c2cc(Br)c(O)[c]3[Hg])c2ccccc21 (stereo unspecified) | / | / | / | 3.6µM* | 4.5µM* | /
Nc1c(C(=O)NCc2ccco2)c2nc3ccccc3nc2n1Cc1ccccc1 | ? | ? | 17% | 26µM* | 16µM* | ?
Cc1ccc2c(c1)C1CN(C)CCC1N2C(=O)Nc1cccc(Cl)c1 (stereo unspecified) | 6% | -53* | 5% | 23µM* | ? | 6%
COC(=O)C1=C(c2cccc(C#N)c2)C[C@@H]2CC[C@H]1N2C(=O)NC1Cc2ccccc2C1 | / | -1 | / | -16% | -18% | 18%
CC1(Cc2ccc(C(F)(F)F)nc2)C(=O)Nc2cc(-c3ccccc3Cl)ccc21 (stereo unspecified) | / | / | / | ? | 16µM* | /
CC(=O)OC1C(=O)OCC23CCC4(C)OC4C2OC2CC(OC(=O)C=CC=CC(=O)OCCC1C)C3(C)C21CO1 (stereo unspecified) | / | -101* | / | 0.021µM* | 0.15µM* | /
CCCCCCn1c(O)c(C=NCCCn2ccnc2)c(=O)[nH]c1=O | 27% | 20 | 4% | -22% | -15% | -12%
Cc1ccc2nc(N)[nH]c(=O)c2c1Sc1ccncc1 | 14% | / | 0% | 0.38µM* | ? | /
CC/C(=N\NC(=O)c1ccccc1Cl)c1c(O)n(C2CCCCC2)c(=O)[nH]c1=O | 7.9µM* | 15 | 13µM* | 1% | -1% | 6%
CCOC(=O)CCCCCNC(=O)c1c(O)[nH]c(=O)[nH]c1=O | / | 3 | / | 3% | -1% | /
CC(Cc1ccccc1)NC(=O)/C=C/c1ccc(Cl)cc1 (stereo unspecified) | 25% | -54* | 0% | ? | ? | ?
CCN(CC)C(=O)c1ccc(NC(=O)c2cn(-c3ccccc3)nc2-c2ccc(OC)cc2)cc1 | 2% | -5 | -2% | ? | ? | 13µM*
Ic1c(C2=CCCCC2)[se]c2ccccc12 | 9% | / | -13% | / | / | /
C[C@H](CO)N1C[C@H](C)[C@@H](CN(C)C(=O)Nc2ccc(C(F)(F)F)cc2)Oc2c(NS(=O)(=O)c3cccs3)cccc2C1=O | / | -5 | / | ? | ? | ?
C[C@@H]1CN([C@H](C)CO)S(=O)(=O)c2ccc(C#Cc3cccc(F)c3)cc2O[C@@H]1CN(C)C(=O)CN1CCOCC1 | / | ? | / | 18µM* | ? | /
O=C(O)C1C2c3ccccc3C(O)C1(C(=O)O)c1ccccc12 (stereo unspecified) | / | -5 | / | -17% | -11% | /
CCCCn1c(NS(=O)(=O)c2ccc(C)cc2)c(C(=O)OCC)c2nc3ccccc3nc21 | -17% | -7 | -1% | ? | ? | -17%
COc1ccccc1-c1nc2c(c(SCc3cccc(Cl)c3)n1)Cc1c(CO)cnc(C)c1O2 | / | / | / | 18µM* | 9.2µM* | /
COc1ccc(/C=C/C(=O)N2CC3C[C@@H](C2)Cn2c3cccc2=O)cc1OC | -21% | / | 3% | -4%[9.04 µM] | 17%[9.04 µM] | /
CC12CC(=O)C3C(CCC4CC(=O)C=CC43C)C1CCC2=O (stereo unspecified) | / | -93* | / | ? | -21% | /
C=C(Cl)CSC(=S)N(CC)CC | 17% | 6 | 6% | 3.3µM* | 5.2µM* | 4%
CC(O)CCl (stereo unspecified) | 2% | / | -7% | / | / | /
Cc1nc(N)sc1CCN | -4% | / | -2% | -7% | ? | /
CCOP(=S)(OCC)Oc1ccc2c(C)c(Cl)c(=O)oc2c1 | -6% | -12 | -5% | 6.5µM* | ? | /
Fc1ccc2c(c1)nnn2C1CCN(Cc2c(Cl)cccc2Cl)CC1 | ? | -3 | -26% | 18µM* | 18µM* | ?
SMILES | RORgamma inh | IL1B secr inh | VP16 counter | DT40 TDP1 no CPT | TDP1 cell CPT | ELG1 repair inh
CC1=CC2/C=C(\C)CCC(O)C(O)/C=C/C(=O)C23C(=O)NC(CC(C)C)C3C1C (stereo unspecified) | 5µM* | -106* | 7.1µM* | 1.8µM* | 3.7µM* | ?
COP(=O)(OC)OC=C(Cl)Cl | -14% | / | -25% | 12µM* | ? | /
CC(CC(C)(C)N1CC1)=NO | / | -20 | / | 3.3µM* | 2.9µM* | /
CCC(=NCc1cc(OC)cc(OC)c1)c1c(O)n(C2CCCCC2)c(=O)[nH]c1=O | 24% | -12 | ? | ? | ? | 16µM*
O=c1[nH]cc(F)c(=O)[nH]1 | -4% | 19 | -24% | 16µM* | 18µM* | 0%
C=Cn1ccnc1P(=S)(c1ccc(N(C)C)cc1)c1nccn1C=C | 10µM* | -12 | ? | -15% | -1% | 4%
CCC1(CC)CCNC1=O | -1% | / | 0% | / | / | /
c1cc[n+]2c(c1)-c1cccc[n+]1CC2 | -27% | / | -6% | / | / | /
Cn1cccc1-c1cccnc1 | / | / | / | -2% | -8% | /
COc1cc(CN2CCCC(C(=O)c3sccc3C)C2)cc(OC)c1O (stereo unspecified) | -7% | -11 | 20% | ? | ? | -3%
C[C@@H](N)C(=O)c1ccccc1 | / | / | / | -20%[92.5 µM] | -27%[92.5 µM] | /
c1ccc(P(c2ccccc2)c2ccccc2)cc1 | -22% | / | -11% | / | / | /
CN(C)c1ccc(C=Cc2ccnc3c(O)cccc23)cc1 | / | 64 | / | 13µM* | ? | /
CCOC(=O)C(O)(c1ccc(NC(=S)NC(=O)c2ccc(Cl)cc2Cl)c(C)c1)C(F)(F)F (stereo unspecified) | 13µM* | -54* | ? | 12µM* | ? | -3%
FC(F)(F)c1ccc(CNCCc2ccc3c(c2)OCO3)cc1 | 0% | ? | 8% | -10% | -5% | -7%
CC[C@@]1(C(=O)OC)N[C@H](CN(C)C(=O)c2ccc(C(C)(C)C)cc2)[C@@H]2C(=O)N(Cc3ccccc3)C(=O)[C@@H]21 | / | -20 | / | 16µM* | ? | 12µM*
O=C(COc1ccccc1/C=C1/NC(=O)NC1=O)Nc1ccccc1 | 20% | 25 | -10% | ? | 21µM* | -3%
N[C@@H](CCCCP(=O)(O)O)C(=O)O | 5% | / | 10% | -8% | 14% | /
CC(C)Cc1nc2cccnc2n1C1CCNCC1 | / | / | / | -14% | -28% | /

Screens from PubChem BioAssay.
